From PubChem BioAssay (NCI)
Several values for one entry are separate records, joined by “and”; a condition that tells them apart may be missing. Equal entries are not always repeated. Compounds without any hit were thinned out: in the full panel of roughly 83,000, 20% have a hit.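 Compound tested at a single concentration for 48 hours in 96-well plates; a percent growth value below 10 was scored as active.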 Activity calls are given as the source filed them.

The compounds below were run on UACC-62 melanoma (assay: NCI-60 one-dose screen, 48 h (100 = growth as untreated, 0 = no growth, -100 = all killed)). Conditions: 10 µM unless noted.
In the case of COC(=O)c1ccc(NC(=O)O/N=C(\Cl)C(C)C)cc1, the growth is reported as -90.3% [100 µM] (active) and -100% [100 µM] (active). With COc1ccc(-c2nc3ccccc3c(=S)n2OC(C)=O)cc1 the growth was -63.4% [25 µM] (active) and -95.7% [25 µM] (active). For Cc1ccc(OCC2OC(n3cnc4nc(Cl)nc(Cl)c43)CC2Oc2ccc(C)cc2)cc1 (centres undefined), the growth was -72.2% [100 µM] (active) and -100% [100 µM] (active). C=CC1=C(C)C2=NC1=CC1=NC(=C(CC)/C1=C\O)C=C1N=C3C(=C1C)C(=O)[C@H](C(=O)OC)C3=C1NC(=C2)[C@@H](C)[C@@H]1CCC(=O)O was tested, and the growth was -28.7% [100 µM] (active) and 0.467% [100 µM] (active). With COC(=O)C(Cc1nc2ccccc2[nH]c1=O)C(=O)C(=O)Nc1cc(C(F)(F)F)ccc1Cl (centres undefined) the growth was -87.8% [100 µM] (active) and -39.4% [100 µM] (active). Clc1ccc(C2NN=C3c4ccccc4OCC32)cc1 (centres undefined) was tested, and the growth was 4.4% [100 µM] (active) and -69.2% [100 µM] (active). O=C1CC(c2ccccc2)NCCCCN2CC(CN1)C(C(O)c1ccccc1)C2=O (centres undefined) was tested, and the growth was 72.5% [100 µM] (inactive) and 81.1% [100 µM] (inactive). For N#C/C=C1\C=CC(O)C(O)C1OC1OC(CO)C(O)C(O)C1O (centres undefined), the growth was 95% [100 µM] (inactive) and 88.4% [100 µM] (inactive). With COc1ccc(OC)c(N(CN2C(=O)CCC2C(=O)O)C(C)=O)c1 (centres undefined) the growth was 80.4% [100 µM] (inactive) and 103% [100 µM] (inactive). For CC(C)(C)c1cc(C2COC(=O)COCCOCC(=O)OCCOCCO2)cc(C(C)(C)C)c1O (centres undefined), the growth was 24.1% [100 µM] (inactive) and -65.6% [100 µM] (active). In the case of C=C1C(=O)OC2/C=C(\CO)CC/C=C(\CO)CC(OC(=O)C(C)C)C12 (centres undefined), the growth is reported as -89.5% [100 µM] (active) and -98.8% [100 µM] (active). COc1cc2oc3c(c(=O)c2c(O)c1/C=C/C(C)C)CCC(C)(C)Oc1cc(O)ccc1-3 was tested, and the growth was -23.1% [100 µM] (active) and -100% [100 µM] (active). With O=C1NC(N/N=C\c2ccccc2)=N/C1=C/c1ccccc1 the growth was -53.2% [100 µM] (active) and -100% [100 µM] (active). COc1cc(Oc2c(C)c(Cl)c(OC)c(Cl)c2OC)c2c(c1Cl)COC2=O was tested, and the growth was -38% [100 µM] (active) and -9.28% [100 µM] (active). In the case of NC(N)=Nc1ccc(CC(N)C(=O)O)cc1 (centres undefined), the growth is reported as 89% [12.5 µM] (inactive) and 94.1% [12.5 µM] (inactive). With COC(=O)c1cnn2c1n[n+]([O-])c1ccccc12 the growth was 72.4% [100 µM] (inactive) and -65.7% [100 µM] (active). For CC1CC2(OC2C)C(=O)OC2CCN(C)C/C=C(/COC(=O)C1(C)O)C2=O (centres undefined), the growth was 89.6% [100 µM] (inactive) and 94.3% [100 µM] (inactive). With O=C(CCc1ccc(O)c(O)c1)c1ccc(O)c(O)c1O the growth was -41% [100 µM] (active) and -97.2% [100 µM] (active). For CCCCCCCCCC(O)CC(=O)c1c(O)cccc1O (centres undefined), the growth was -96.8% [100 µM] (active) and -100% [100 µM] (active). COc1cc([C@H]2OC[C@H]3[C@@H]2CO[C@@H]3c2cc(OC)c3c(c2)OCO3)cc(OC)c1OC was tested, and the growth was 43.3% [100 µM] (inactive) and 24% [100 µM] (inactive). COC(=O)C(=O)C(C(=O)C(=O)Nc1nc2ccc(C)cc2s1)c1nc2ccc([N+](=O)[O-])cc2[nH]c1=O (centres undefined) was tested, and the growth was 61.1% [100 µM] (inactive) and 52.2% [100 µM] (inactive). With NC(Cc1ccc(S(=O)(=O)O)cc1)C(=O)NC(Cc1ccc(S(=O)(=O)O)cc1)C(=O)NC(Cc1ccc(S(=O)(=O)O)cc1)C(=O)NC(Cc1ccc(S(=O)(=O)O)cc1)C(=O)O (centres undefined) the growth was 86.3% [100 µM] (inactive) and 93.4% [100 µM] (inactive). In the case of CC1=CC(=O)c2ccc(C)cc2C1=O, the growth is reported as -90.3% [100 µM] (active) and -100% [100 µM] (active). In the case of CNC(=S)/C(=N\Nc1nc[nH]c1C(N)=O)C(N)=S, the growth is reported as -8.08% [100 µM] (active) and 0.0251% [100 µM] (active).
